Consider 8 compounds from PubChem BioAssay (NCI).

Molecules are shown by their SMILES. “And” between values parts separate entries of the source, which are not always exact repeats. Equal entries are not always repeated. Compounds without any hit were thinned out: in the full panel of roughly 79,000, 15% have a hit. The source holds several records for some structures; these can differ, active in one and inactive in another. The source made the active and inactive calls. No stated cut-off is given here; in the data, active means growth inhibition above about 70%; inactive means the rest.

Experiment [1] is described as follows: NCI Yeast Anticancer Drug Screen. Data for the rad50 strain (AID 155).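 Further: 0% = growth of vehicle-only cultures of the same strain.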 Conditions: S. cerevisiae rad50 strain growth inhibition, stronger effect = higher value. In short, it runs like this: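 Compounds were tested on a yeast strain with an engineered DNA damage repair alteration; the reported value is growth inhibition normalised to vehicle treatment.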
A short description of experiment [2]: NCI Yeast Anticancer Drug Screen. Data for the mec2-1 strain (AID 157). The conditions noted are these: S. cerevisiae mec2-1 strain, stronger effect = higher value. The essentials:
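Yeast mec2-1 mutant treated with compound. Readout: growth inhibition vs vehicle controls.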

Experiment [3] in a line: NCI Yeast Anticancer Drug Screen. Data for the sgs1 mgt1 strain (AID 161).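 Further: 0% = growth of cultures given vehicle only.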 Conditions: S. cerevisiae sgs1 mgt1 strain, stronger effect = higher value. In short, it runs like this: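 Genetically altered yeast, compound exposure, growth inhibition relative to vehicle.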
The nature of experiment [4]: NCI Yeast Anticancer Drug Screen. Data for the cln2 rad14 strain (AID 165).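 Further: 0% = growth equal to vehicle treated cultures.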 The conditions noted are these: S. cerevisiae cln2 rad14 strain, stronger effect = higher value. In short, it runs like this: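 cln2 rad14 yeast strain; compound exposure; growth inhibition read vs vehicle controls.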
Experiment [5] in a line: NCI Yeast Anticancer Drug Screen. Data for the bub3 strain (AID 167). The conditions noted are these: S. cerevisiae bub3 mutant strain, stronger effect = higher value. In short, it runs like this:
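Growth of a checkpoint-deficient yeast mutant is measured after compound exposure. Values represent inhibition relative to vehicle.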

The nature of experiment [6]: NCI Yeast Anticancer Drug Screen. Data for the mlh1 rad18 strain (AID 175). Conditions: S. cerevisiae mlh1 rad18 strain growth inhibition, stronger effect = higher value. The essentials:
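Yeast w/ defined DNA-repair lesions; compound exposure; growth vs vehicle controls → % inhibition.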

The mark [7] stands for this setting: at 5.0 µM (retest, dose inferred, filed as 0.5).
[8] abbreviates: at 50.0 µM (retest, dose inferred, filed as 5.0).

`C=CCNC(=O)c1ccccc1SC(C)=O`: the growth inhibition is 14% (inactive) in experiment [1] (setting [7]); 99% (active) in experiment [1] (setting [8]); 88.9% (active) in experiment [1] (at 50.0 µM); 33% (inactive) in experiment [2] (setting [7]); 99% (active) in experiment [2] (setting [8]); 91.5% (active) in experiment [2] (at 50.0 µM). The growth inhibition in experiment [3] (setting [7]) was 20% (inactive); in experiment [3] (setting [8]) it was 99% (active); in experiment [3] (at 50.0 µM) it was 89% (active); in experiment [4] (setting [7]), 23% (inactive); in experiment [4] (setting [8]), 96% (active); in experiment [4] (at 50.0 µM), 72% (active). Further, the growth inhibition is 52% (inactive) in experiment [5] (setting [7]); 99% (active) in experiment [5] (setting [8]); 89.2% (active) in experiment [5] (at 50.0 µM); 18% (inactive) in experiment [6] (setting [7]); 99% (active) in experiment [6] (setting [8]); 89.3% (active) in experiment [6] (at 50.0 µM).

Consider `Cc1c2cc[n+](C)cc2c(C)c2c1[nH]c1ccccc12`, for which the growth inhibition was 28% (inactive) in experiment [1] (setting [7]); 68% (inactive) in experiment [1] (setting [8]); 27.5% (inactive) and 40.4% (inactive) in experiment [1] (at 50.0 µM); 18% (inactive) in experiment [2] (setting [7]); 22% (inactive) in experiment [2] (setting [8]); 29.2% (inactive) and -21.1% (inactive) in experiment [2] (at 50.0 µM). The growth inhibition in experiment [3] (setting [7]) was 28% (inactive); in experiment [3] (setting [8]), 36% (inactive); in experiment [3] (at 50.0 µM), 75.7% (active) and -25% (inactive); in experiment [4] (setting [7]), 27% (inactive); in experiment [4] (setting [8]), 32% (inactive); in experiment [4] (at 50.0 µM) it was 23.8% (inactive) and 2.8% (inactive). Also, the growth inhibition in experiment [5] (setting [7]) was 12% (inactive); in experiment [5] (setting [8]), 31% (inactive); in experiment [5] (at 50.0 µM) it was 62.8% (inactive) and -38.5% (inactive); in experiment [6] (setting [7]), 16% (inactive); in experiment [6] (setting [8]), 39% (inactive); in experiment [6] (at 50.0 µM), 54.5% (inactive) and 26.9% (inactive).

Take `Nc1ccc([N+](=O)[O-])c(S(=O)(=O)O)c1`: the growth inhibition in experiment [1] (setting [7]) was -160% (inactive); in experiment [1] (setting [8]), -143% (inactive); in experiment [1] (at 50.0 µM), 60.8% (inactive) and -0.9% (inactive); in experiment [2] (setting [7]), -46% (inactive); in experiment [2] (setting [8]) it was -47% (inactive); in experiment [2] (at 50.0 µM) it was 28.6% (inactive) and -3.55% (inactive). Also, the growth inhibition is -60% (inactive) in experiment [3] (setting [7]); -54% (inactive) in experiment [3] (setting [8]); 46% (inactive) and 3.45% (inactive) in experiment [3] (at 50.0 µM); -56% (inactive) in experiment [4] (setting [7]); -53% (inactive) in experiment [4] (setting [8]); 40.2% (inactive) and -6.5% (inactive) in experiment [4] (at 50.0 µM). Also, the growth inhibition in experiment [5] (setting [7]) is -71% (inactive); in experiment [5] (setting [8]) it was -57% (inactive); in experiment [5] (at 50.0 µM), 78.8% (active) and -31.6% (inactive); in experiment [6] (setting [7]), -139% (inactive); in experiment [6] (setting [8]), -104% (inactive); in experiment [6] (at 50.0 µM), 64.6% (inactive) and 6.45% (inactive).

Turning to `Nc1cc2ccccc2c2c1ccc1ccccc12`, the growth inhibition was -159% (inactive) and 6% (inactive) in experiment [1] (setting [7]); 4% (inactive) and 95% (active) in experiment [1] (setting [8]); 96.5% (active) and 89.7% (active) in experiment [1] (at 50.0 µM); -48% (inactive) and 1% (inactive) in experiment [2] (setting [7]); 8% (inactive) and 97% (active) in experiment [2] (setting [8]); 96.9% (active) and 94.2% (active) in experiment [2] (at 50.0 µM). Further, the growth inhibition in experiment [3] (setting [7]) is -66% (inactive) and 14% (inactive); in experiment [3] (setting [8]) it was -18% (inactive) and 64% (inactive); in experiment [3] (at 50.0 µM), 97.8% (active) and 92.5% (active); in experiment [4] (setting [7]), -56% (inactive) and -2% (inactive); in experiment [4] (setting [8]) it was 24% (inactive) and 95% (active); in experiment [4] (at 50.0 µM), 95.3% (active) and 90.5% (active). Also, the growth inhibition in experiment [5] (setting [7]) is -64% (inactive) and -4% (inactive); in experiment [5] (setting [8]), -2% (inactive) and 96% (active); in experiment [5] (at 50.0 µM) it was 97.6% (active) and 91.4% (active); in experiment [6] (setting [7]), -125% (inactive) and 3% (inactive); in experiment [6] (setting [8]) it was -40% (inactive) and 96% (active); in experiment [6] (at 50.0 µM), 96.4% (active) and 90.7% (active).

On to `CC1(c2ccccc2)c2ccccc2N(c2ccccc2)C(=O)C1O` (centres undefined), for which the growth inhibition is 98% (active) in experiment [1] (setting [7]); 100% (active) in experiment [1] (setting [8]); -2.35% (inactive) and 99.5% (active) in experiment [1] (at 50.0 µM); 98% (active) in experiment [2] (setting [7]); 100% (active) in experiment [2] (setting [8]); 7.75% (inactive) and 99.7% (active) in experiment [2] (at 50.0 µM). In addition, the growth inhibition in experiment [3] (setting [7]) is 97% (active); in experiment [3] (setting [8]) it was 99% (active); in experiment [3] (at 50.0 µM), 8.35% (inactive) and 99.6% (active); in experiment [4] (setting [7]), 96% (active); in experiment [4] (setting [8]) it was 99% (active); in experiment [4] (at 50.0 µM), 1.8% (inactive) and 99.2% (active). The growth inhibition is 97% (active) in experiment [5] (setting [7]); 99% (active) in experiment [5] (setting [8]); -0.35% (inactive) and 99.7% (active) in experiment [5] (at 50.0 µM); 98% (active) in experiment [6] (setting [7]); 99% (active) in experiment [6] (setting [8]); 10.2% (inactive) and 99.4% (active) in experiment [6] (at 50.0 µM).

Consider `O=C1Nc2ccccc2C1(O)C/C(=N/O)c1ccc2ccccc2c1` (centres undefined), for which the growth inhibition is 34% (inactive) in experiment [1] (setting [7]); 36% (inactive) in experiment [1] (setting [8]); 35.1% (inactive) in experiment [1] (at 50.0 µM); 27% (inactive) in experiment [2] (setting [7]); 40% (inactive) in experiment [2] (setting [8]); 13.9% (inactive) in experiment [2] (at 50.0 µM). The growth inhibition in experiment [3] (setting [7]) is 71% (active); in experiment [3] (setting [8]), 51% (inactive); in experiment [3] (at 50.0 µM), 49.5% (inactive); in experiment [4] (setting [7]), 52% (inactive); in experiment [4] (setting [8]) it was 44% (inactive); in experiment [4] (at 50.0 µM) it was 38% (inactive). Further, the growth inhibition in experiment [5] (setting [7]) is 47% (inactive); in experiment [5] (setting [8]) it was 77% (active); in experiment [5] (at 50.0 µM), 14.9% (inactive); in experiment [6] (setting [7]), 40% (inactive); in experiment [6] (setting [8]) it was 64% (inactive); in experiment [6] (at 50.0 µM), 66.5% (inactive).

With `CCCCCCCCCCCCOC(=O)C(C)OC(C)=O` (centres undefined), the growth inhibition in experiment [1] (setting [7]) is 1% (inactive) and 2% (inactive); in experiment [1] (setting [8]) it was 99% (active) and 97% (active); in experiment [1] (at 50.0 µM), 98.8% (active) and 98.9% (active); in experiment [2] (setting [7]), -1% (inactive) and 1% (inactive); in experiment [2] (setting [8]), 99% (active) and 98% (active); in experiment [2] (at 50.0 µM), 98.5% (active) and 98.8% (active). In addition, the growth inhibition is 2% (inactive) and 5% (inactive) in experiment [3] (setting [7]); 99% (active) in experiment [3] (setting [8]); 99.2% (active) and 7.6% (inactive) in experiment [3] (at 50.0 µM); -1% (inactive) and 5% (inactive) in experiment [4] (setting [7]); 97% (active) and 92% (active) in experiment [4] (setting [8]); 98.8% (active) and 96.5% (active) in experiment [4] (at 50.0 µM). Also, the growth inhibition in experiment [5] (setting [7]) was 1% (inactive); in experiment [5] (setting [8]) it was 99% (active) and 96% (active); in experiment [5] (at 50.0 µM), 98% (active) and 99.1% (active); in experiment [6] (setting [7]), -10% (inactive) and 2% (inactive); in experiment [6] (setting [8]), 99% (active); in experiment [6] (at 50.0 µM), 98.7% (active) and 99% (active).

Turning to `CCC(C)[P+](c1ccccc1)(c1ccccc1)c1ccccc1` (centres undefined), the growth inhibition in experiment [1] (setting [7]) is 2% (inactive); in experiment [1] (setting [8]) it was 36% (inactive); in experiment [1] (at 50.0 µM) it was 62.9% (inactive) and 33.3% (inactive); in experiment [2] (setting [7]) it was 18% (inactive); in experiment [2] (setting [8]), 60% (inactive); in experiment [2] (at 50.0 µM), 66% (inactive) and 29.6% (inactive). In addition, the growth inhibition in experiment [3] (setting [7]) is -8% (inactive); in experiment [3] (setting [8]) it was 23% (inactive); in experiment [3] (at 50.0 µM), 53.9% (inactive) and 19.9% (inactive); in experiment [4] (setting [7]) it was -4% (inactive); in experiment [4] (setting [8]) it was 25% (inactive); in experiment [4] (at 50.0 µM) it was 58.1% (inactive) and 36% (inactive). Further, the growth inhibition in experiment [5] (setting [7]) is -3% (inactive); in experiment [5] (setting [8]), 30% (inactive); in experiment [5] (at 50.0 µM) it was 57.8% (inactive) and 36% (inactive); in experiment [6] (setting [7]), 21% (inactive); in experiment [6] (setting [8]) it was 54% (inactive); in experiment [6] (at 50.0 µM) it was 72.4% (active) and 53.9% (inactive).
